# Assays:
# Assay in all cases: DAPPL (digital affinity profiling via proximity ligation, sequencing); 10 mM Tris-HCl pH 7.5, 50 mM NaCl, 1 mM DTT, 4% glycerol, room temperature, 30 min; GST-TFs on glutathione beads, 16-mer random dsDNA library, 0.1% formaldehyde crosslink after washing; high values mean tight binding
# FEV = biological target: T1, FEV (Homo sapiens, UniProt Q99581 1-238); conditions: protein: recombinant; tags: N-terminal GST; dsDNA, one strand shown
# T1 sequence: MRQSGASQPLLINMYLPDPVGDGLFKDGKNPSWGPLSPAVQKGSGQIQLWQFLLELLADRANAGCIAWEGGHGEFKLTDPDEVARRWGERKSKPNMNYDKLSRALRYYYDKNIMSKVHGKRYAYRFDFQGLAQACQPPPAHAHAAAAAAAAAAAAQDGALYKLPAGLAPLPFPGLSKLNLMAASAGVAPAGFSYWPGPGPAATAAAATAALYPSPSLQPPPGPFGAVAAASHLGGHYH
# Method in brief: (§1)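 After expression in yeast as GST fusions, human transcription factors were bound to glutathione beads, DNA-barcoded and mixed with a tag-only sample. The pools were incubated with 200 nmole of a 16-mer random double-stranded DNA library in Tris/NaCl/DTT/glycerol buffer (30 min, room temperature), washed and crosslinked with 0.1% formaldehyde. Proximity ligation with BsaI/T4 ligase ran for 1 h at 37 °C, before PCR amplification and sequencing on an Illumina NextSeq500. Binding signal is a hexamer's read frequency for a factor divided by its frequency for the tag-only sample.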
# ETV5 = ETV5 (Homo sapiens, UniProt P41161 1-510); conditions: protein: recombinant; tags: N-terminal GST; dsDNA, one strand shown
# Method in brief: as §1
# HSF1 = HSF1 (Homo sapiens, UniProt Q00613 1-529); conditions: protein: recombinant; tags: N-terminal GST; chain copies: 3; dsDNA, one strand shown
# Method in brief: as §1
# SPIC = biological target: T2, SPIC (Homo sapiens, UniProt Q8N5J4 1-248); conditions: protein: recombinant; tags: N-terminal GST; dsDNA, one strand shown
# T2 sequence: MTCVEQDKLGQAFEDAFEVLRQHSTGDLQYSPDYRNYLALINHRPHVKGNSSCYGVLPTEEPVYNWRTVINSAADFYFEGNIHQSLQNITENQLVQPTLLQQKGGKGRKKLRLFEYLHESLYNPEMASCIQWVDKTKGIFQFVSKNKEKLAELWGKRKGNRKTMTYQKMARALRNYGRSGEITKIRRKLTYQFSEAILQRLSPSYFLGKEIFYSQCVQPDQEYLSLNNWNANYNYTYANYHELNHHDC
# Method in brief: as §1
# ELF4 = ELF4 (Homo sapiens, UniProt Q99607 1-663); conditions: protein: recombinant; tags: N-terminal GST; dsDNA, one strand shown
# Method in brief: as §1
# ELK4 = biological target: T3, ELK4 (Homo sapiens, UniProt P28324-2 1-405); conditions: protein: recombinant; tags: N-terminal GST; dsDNA, one strand shown
# T3 sequence: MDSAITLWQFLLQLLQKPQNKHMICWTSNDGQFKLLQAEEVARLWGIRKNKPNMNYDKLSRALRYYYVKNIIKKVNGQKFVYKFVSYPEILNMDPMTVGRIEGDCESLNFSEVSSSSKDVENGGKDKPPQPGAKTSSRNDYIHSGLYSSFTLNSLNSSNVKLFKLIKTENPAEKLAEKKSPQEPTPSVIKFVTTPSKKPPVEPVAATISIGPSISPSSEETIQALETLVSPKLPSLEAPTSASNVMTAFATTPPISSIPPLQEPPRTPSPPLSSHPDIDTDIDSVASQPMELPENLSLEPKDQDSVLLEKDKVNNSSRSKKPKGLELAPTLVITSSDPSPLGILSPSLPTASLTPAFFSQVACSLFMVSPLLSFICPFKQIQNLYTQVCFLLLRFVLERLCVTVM
# Method in brief: as §1
# ETV2 = biological target: T4, ETV2 (Homo sapiens, UniProt O00321 1-342); conditions: protein: recombinant; tags: N-terminal GST; dsDNA, one strand shown
# T4 sequence: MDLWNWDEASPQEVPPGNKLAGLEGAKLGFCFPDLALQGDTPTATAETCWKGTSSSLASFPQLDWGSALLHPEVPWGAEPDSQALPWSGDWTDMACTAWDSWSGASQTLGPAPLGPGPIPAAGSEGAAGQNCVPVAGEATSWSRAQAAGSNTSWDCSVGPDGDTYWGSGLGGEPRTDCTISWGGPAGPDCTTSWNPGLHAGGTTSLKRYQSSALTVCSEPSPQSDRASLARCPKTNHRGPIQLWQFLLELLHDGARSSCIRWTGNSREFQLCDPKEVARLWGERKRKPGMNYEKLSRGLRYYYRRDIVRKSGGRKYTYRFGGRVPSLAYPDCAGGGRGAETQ
# Method in brief: as §1
# ELF3 = biological target: T5, ELF3 (Homo sapiens, UniProt P78545 1-371); conditions: protein: recombinant; tags: N-terminal GST; dsDNA, one strand shown
# T5 sequence: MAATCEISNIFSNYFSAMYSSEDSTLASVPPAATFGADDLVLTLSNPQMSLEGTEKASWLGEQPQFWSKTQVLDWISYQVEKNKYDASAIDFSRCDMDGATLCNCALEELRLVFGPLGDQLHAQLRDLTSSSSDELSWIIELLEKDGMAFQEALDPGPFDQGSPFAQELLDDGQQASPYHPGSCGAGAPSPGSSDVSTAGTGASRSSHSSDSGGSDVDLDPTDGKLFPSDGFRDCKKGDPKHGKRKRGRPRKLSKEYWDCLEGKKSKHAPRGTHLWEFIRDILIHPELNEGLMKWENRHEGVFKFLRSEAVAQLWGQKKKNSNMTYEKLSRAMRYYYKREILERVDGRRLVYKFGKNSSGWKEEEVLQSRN
# Method in brief: as §1
# CRX = CRX (Homo sapiens, UniProt O43186 1-299); conditions: protein: recombinant; tags: N-terminal GST; dsDNA, one strand shown
# Method in brief: as §1
# CRX, sequence (O43186 whole entry): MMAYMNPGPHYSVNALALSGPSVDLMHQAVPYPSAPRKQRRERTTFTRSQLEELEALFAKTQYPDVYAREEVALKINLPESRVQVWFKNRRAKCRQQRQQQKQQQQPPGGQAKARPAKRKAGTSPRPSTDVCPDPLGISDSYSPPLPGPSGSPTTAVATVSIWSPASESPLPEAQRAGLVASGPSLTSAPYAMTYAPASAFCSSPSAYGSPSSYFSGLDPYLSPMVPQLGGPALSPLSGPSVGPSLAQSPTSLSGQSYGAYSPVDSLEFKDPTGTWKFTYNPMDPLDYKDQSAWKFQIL
# ETV5, sequence (P41161 whole entry): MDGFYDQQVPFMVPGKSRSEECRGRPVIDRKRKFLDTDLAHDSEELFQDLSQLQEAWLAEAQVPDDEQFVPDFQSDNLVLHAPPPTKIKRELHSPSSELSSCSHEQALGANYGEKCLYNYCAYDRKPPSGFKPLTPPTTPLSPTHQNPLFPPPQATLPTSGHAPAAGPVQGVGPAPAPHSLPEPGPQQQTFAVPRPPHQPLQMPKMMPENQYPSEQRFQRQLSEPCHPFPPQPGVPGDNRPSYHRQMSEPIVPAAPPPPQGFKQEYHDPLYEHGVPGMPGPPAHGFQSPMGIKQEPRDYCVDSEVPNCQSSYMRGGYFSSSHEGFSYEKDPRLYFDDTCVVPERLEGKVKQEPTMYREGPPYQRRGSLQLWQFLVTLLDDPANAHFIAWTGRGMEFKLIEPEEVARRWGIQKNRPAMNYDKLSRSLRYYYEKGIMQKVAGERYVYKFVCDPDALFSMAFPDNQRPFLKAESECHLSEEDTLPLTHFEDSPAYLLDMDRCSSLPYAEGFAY
# ELF4, sequence (Q99607 whole entry): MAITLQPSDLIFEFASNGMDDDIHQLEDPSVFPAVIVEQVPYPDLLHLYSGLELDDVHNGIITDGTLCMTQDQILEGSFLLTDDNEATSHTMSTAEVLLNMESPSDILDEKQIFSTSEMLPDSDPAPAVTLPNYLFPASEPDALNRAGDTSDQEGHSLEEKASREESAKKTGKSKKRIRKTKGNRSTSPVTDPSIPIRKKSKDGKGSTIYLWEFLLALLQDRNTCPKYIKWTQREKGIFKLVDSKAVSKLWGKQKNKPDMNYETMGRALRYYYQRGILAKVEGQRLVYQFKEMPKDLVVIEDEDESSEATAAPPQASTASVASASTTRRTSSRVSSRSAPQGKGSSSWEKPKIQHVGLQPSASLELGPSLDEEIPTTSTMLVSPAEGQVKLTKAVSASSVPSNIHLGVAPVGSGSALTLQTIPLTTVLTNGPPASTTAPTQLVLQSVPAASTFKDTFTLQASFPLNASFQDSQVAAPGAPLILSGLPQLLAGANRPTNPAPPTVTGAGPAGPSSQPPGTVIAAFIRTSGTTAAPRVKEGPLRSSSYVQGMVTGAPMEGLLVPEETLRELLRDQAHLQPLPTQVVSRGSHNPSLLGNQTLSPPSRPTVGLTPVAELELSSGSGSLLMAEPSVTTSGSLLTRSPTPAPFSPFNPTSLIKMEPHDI
# HSF1, sequence (Q00613 whole entry): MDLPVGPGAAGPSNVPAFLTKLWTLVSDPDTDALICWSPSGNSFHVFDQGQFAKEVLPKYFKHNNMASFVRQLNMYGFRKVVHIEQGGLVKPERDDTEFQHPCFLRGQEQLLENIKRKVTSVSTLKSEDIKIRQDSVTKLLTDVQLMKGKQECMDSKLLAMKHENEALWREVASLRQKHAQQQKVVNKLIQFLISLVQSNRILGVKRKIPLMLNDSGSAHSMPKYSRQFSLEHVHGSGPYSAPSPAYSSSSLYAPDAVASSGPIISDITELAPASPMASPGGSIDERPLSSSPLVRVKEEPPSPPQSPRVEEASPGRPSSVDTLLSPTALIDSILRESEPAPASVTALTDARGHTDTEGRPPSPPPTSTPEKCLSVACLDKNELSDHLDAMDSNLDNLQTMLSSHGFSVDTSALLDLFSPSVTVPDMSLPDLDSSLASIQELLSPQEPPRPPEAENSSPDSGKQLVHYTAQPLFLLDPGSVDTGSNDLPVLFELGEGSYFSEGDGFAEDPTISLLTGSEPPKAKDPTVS
sequence,measurement,setting,value
TTCAAC,binding signal,FEV,"1.29 fold enrichment (6-mer frequency, TF over GST control)"
same,binding signal,ETV5,"1.29 fold enrichment (6-mer frequency, TF over GST control)"
same,binding signal,HSF1,"1.14 fold enrichment (6-mer frequency, TF over GST control)"
same,binding signal,SPIC,"1.24 fold enrichment (6-mer frequency, TF over GST control)"
same,binding signal,ELF4,"1.28 fold enrichment (6-mer frequency, TF over GST control)"
same,binding signal,ELK4,"1.33 fold enrichment (6-mer frequency, TF over GST control)"
same,binding signal,ETV2,"1.31 fold enrichment (6-mer frequency, TF over GST control)"
same,binding signal,ELF3,"1.38 fold enrichment (6-mer frequency, TF over GST control)"
same,binding signal,CRX,"1.15 fold enrichment (6-mer frequency, TF over GST control)"
